# Laboratory results from PubChem BioAssay AID743279 (National Center for Advancing Translational Sciences (NCATS), 2014).
# Among all 360,000 compounds or so, about 17,000 (4.7%) were called active. Not shown: some 5% with an inconclusive outcome. The sample as a whole holds a higher share of actives than the screen did. Values without a mark were called inactive. Rule as the data show it: active = activity change below about -50%; inconclusive = mostly about -30% to -49%; inactive = weaker than that.
# Assay: qHTS for Inhibitors of Inflammasome Signaling: IL-1-beta AlphaLISA Primary Screen
# Details: THP-1 LPS/ATP IL-1B secretion, 16 h; at 57.5 µM, stronger effect = lower value
# In short: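 Secreted IL-1B measured by AlphaLISA bead assay after 16 h compound exposure of THP-1 cells; compounds (final up to 57.5 uM) added 1 h before LPS (250 ng/mL) and ATP (1.25 mM) stimulation; lower signal means less secretion.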
# % is scaled to controls: 0 for no effect and ±100 for the full control effect.
row,Structure (SMILES),activity change
1,Cc1ccc(NC(=O)C(c2ccccc2)N2CCN(C(=O)c3ccco3)CC2)cc1 (centres undefined),16.1%
2,CC1(c2ccccc2)NC(=O)N(CC(=O)Nc2cc(Cl)ccc2N2CCOCC2)C1=O (centres undefined),1.47%
3,CCN1CCCC1Cn1cnc2c([nH]c3cc(OC)ccc32)c1=O (centres undefined),-21.8%
4,COc1ccc(OC)c(C(O)c2ncc(-c3cccc(C(F)(F)F)c3)[nH]2)c1 (centres undefined),0%
5,C[C@@H]1CN([C@@H](C)CO)C(=O)c2cc(Br)cnc2O[C@@H]1CN(C)C(=O)C1CCCCC1,-1.93%
6,CCOc1ccc(S(=O)(=O)N2CCC(C(=O)NCc3ccccn3)CC2)cc1Cl,-5.47%
7,S=C(NCC1COc2ccccc2O1)Nc1ccc(Br)cc1 (centres undefined),0%
8,N#CCCN(C(=O)Nc1ccc(Cl)c(Cl)c1)C1CCCCC1,-24.2%
9,Cc1cc(C(=O)COc2ccc(Br)cc2F)c(C)n1C1CC1,-54.4% (active)
10,CCOC(=O)N1CCN(C(=O)C[C@@H]2C[C@@]3(C(=O)OC)CCCCC=C3N(CCC3=CCCCC3)C2=O)CC1,-20.9%
11,COc1ccc(Cn2c(-c3ccc(Cl)cc3)c[n+]3ccccc23)cc1,-79.9% (active)
12,COC(=O)N(NC(=O)C(O)(C(C)C)C(C)C)c1ccccc1,12.9%
13,CSc1nc(-c2ccccc2)nc(C(Cl)Cl)n1,-99.1% (active)
14,COc1cccc(/C=N\Nc2nncc(-c3ccccc3)n2)c1,-16.6%
15,COc1cccc(/C=C/c2ccc3ccccc3n2)c1OC(C)=O,-103% (active)
16,COc1ccc(CN2CCC(C)(Oc3cccc(F)c3)C2)c2ccccc12 (centres undefined),6.61%
17,COc1ccc(S(=O)(=O)N2CCN(C(=S)NCC3CCCO3)CC2)cc1OC (centres undefined),41.3%
18,Cc1ccc(O)c(-c2cc(C(=O)NCc3ccccc3)[nH]n2)c1,-0.0227%
19,CN(C)c1ccc(Nc2c3c4c(cccc4n(C)c2=O)C(=O)c2ccccc2-3)cc1,-11.1%
20,COc1ccccc1OCC(O)CN1CCOCC1 (centres undefined),5.64%
21,CSc1ccc(CN2CCC2(C)C(=O)Nc2ccc(C)c(O)c2)cc1 (centres undefined),-13.3%
22,O=C(N/N=C\c1cc2c(cc1Cl)OCO2)c1ccc(Br)s1,7.39%
23,CCOc1ccccc1Oc1cn[nH]c1-c1ccc(OC)cc1O,18.7%

row,Structure (SMILES),activity change
1,S=C(NN=Cc1ccccn1)Nc1ccccn1,68.2%
2,O=C(NCC(F)(F)F)c1ccc(S(=O)(=O)NCCc2ccc3c(c2)OCCO3)cc1,-14.1%
3,Cc1ccc(OCC(=O)Nc2ccc(N3CCN(C(=O)c4ccco4)CC3)cc2)c(C)c1,-61.6% (active)
4,Cc1ccc(-c2nn(-c3ccccc3)cc2C(=O)Nc2cccc(S(=O)(=O)N3CCOCC3)c2)cc1,-2.09%
5,COc1ccccc1CNC(=O)CCCN1C(=O)NC2(CCCC2)C1=O,10.6%
6,CCc1nc2ccc(C(=O)Nc3ccc(OC)c(OC)c3)cn2c1N(C)C(=O)c1cccc(OC)c1,-8.18%
7,O=C(CN1C(=O)NC2(CCOc3ccccc32)C1=O)NCc1ccc(F)cc1 (centres undefined),-15.8%
8,C[C@H]1CN([C@@H](C)CO)C(=O)c2cc(-c3ccccc3F)cnc2O[C@H]1CN(C)C(=O)C1CCOCC1,13.6%
9,O=C(COC(=O)c1cc[n+]([O-])cc1)Nc1ccc(Cl)c(C(F)(F)F)c1,14.3%
10,CCC(=O)NCc1cc(-c2nn(C)c(=O)c3ccccc23)ccc1OC,-12.6%
11,CCOC(=O)CCCNC(=O)COC(=O)/C=C/c1ccc2c(c1)OCO2,-11.7%
12,COc1ccc(-c2cc3nc(NCCOc4ccccc4)ccn3n2)cc1,-17.4%
13,O=C(NCC(O)c1nc2ccccc2[nH]1)c1ccc(Br)cc1 (centres undefined),1.41%
14,Cc1nc2nc(SCC(=O)NCc3ccco3)nn2c(C)c1Cc1ccccc1,-78.8% (active)
15,C[C@H]1COc2cc(N3CCSCC3)ccc2S(=O)(=O)N1,26.2%
16,CC(C)c1csc(CN2CCC(CO)(Cc3ccccc3)CC2)n1,-21.7%
17,CCN(CC)CCN(C)C(c1ccnc2ccccc12)c1nnnn1-c1ccc2c(c1)OCCO2 (centres undefined),-3.67%
18,CC(=O)Nc1cc(-c2ccc(N3CCN(C)CC3)cc2)cn2c(-c3cccc(C(=O)N(C)C)c3)cnc12,-6.52%
19,COc1ccc2nc(/N=C(\N)NC(=O)Nc3ccccc3)nc(C)c2c1,-80.5% (active)
20,CC(=O)/C(=N\Nc1ccc(Cl)cc1Cl)Sc1cccc2cccnc12,-103% (active)
21,COc1ccccc1C(=O)NC(=S)Nc1ccc(N2CCOCC2)cc1,-16.4%
22,CC(=O)Nc1ccc(-c2ccnc3c2CC(C(=O)NC(C)C)O3)cc1 (centres undefined),-17%
23,COc1cc2c(cc1CNC[C@H]1O[C@@H](n3cnc(C(N)=O)n3)[C@H](O)[C@@H]1O)OCO2,3.97%

row,Structure (SMILES),activity change
1,Cc1c(CN2CC[C@@H](N3CCN(c4ccccn4)CC3)[C@H](O)C2)[nH]c2ccc(F)cc12,-50.8% (active)
2,CCCCCCNC(=O)O[C@]12C[C@@H](C(=O)OC)[C@@H](C(=O)OC)C[C@@]1(O)CN(S(=O)(=O)c1ccc(C)cc1)C2,11.6%
3,CC(=O)Nc1cccc(Nc2ccc(C#N)cc2)c1,-18.3%
4,Cc1ccc(C)c(S(=O)(=O)Nc2cc(C)on2)c1,-7.66%
5,CC(=O)c1cccc(NC(=S)N2CCCC2)c1,24.4%
6,CCCS(=O)(=O)NC(=O)C1(C)CCCN(C(=O)c2ccnc(Cl)c2)C1 (centres undefined),15.3%
7,CCOC(=O)c1cccc(NC(=O)CN2C(=O)C3CC=CCC3C2=O)c1 (centres undefined),14.4%
8,N#Cc1c(-c2cccs2)nc(SCC(=O)c2ccc(Br)cc2)[nH]c1=O,13.2%
9,COCCN1CCN(C(=O)c2cc(COc3ccc(F)cc3Cl)on2)CC1,22.2%
10,O=C(/C=C/c1ccco1)Nc1ccc(Oc2ccccc2)cc1,-58.1% (active)
11,COc1ccc(-c2cc(-c3ccc(N)cc3)nc(N)c2C#N)cc1OC,0%
12,O=C(NCc1ccccc1)C1C(=O)N(Cc2ccccc2)C(=O)C1C1(O)CCCC1 (centres undefined),-0.107%
13,CC12CCC(=O)N1C(C(=O)Nc1ccc(F)c(F)c1F)CS2 (centres undefined),6.07%
14,C[C@@H]1CN([C@@H](C)CO)C(=O)c2cc(Br)cnc2O[C@H]1CN(C)Cc1ccc(-c2ccccc2)cc1,-13.1%
15,Cc1noc(C)c1-c1ccc(C(=O)NCc2ccncc2)c2occc12,60.8%
16,Cc1ccc(Cn2cc(C(=O)NN)c(=O)c3ccc(F)cc32)cc1,-11.4%
17,COC(=O)N(C)C[C@@H]1OCc2cnnn2CCCC(=O)N([C@@H](C)CO)C[C@@H]1C,1.38%
18,CCNC(=O)C1(C)CCN(C(=O)c2ccccc2)C1 (centres undefined),26.9%
19,N#Cc1c(N)nc2c(c1N)CC(C(F)(F)F)O2 (centres undefined),16.5%
20,COc1ccc(-c2nnc(-c3ccc4ccccc4c3)o2)cc1,-20.9%
21,COc1ccc(CC(NC(C)=O)C(=O)NC2CCN(C(=O)c3ccc(Cl)cc3)CC2)cc1 (centres undefined),23.6%
22,Cc1noc(C)c1COc1ccc(C(=O)NCCOc2ccccc2)cc1,-10.6%
23,Cn1c(Nc2ccc(F)cc2)nc2cc(-c3ccsc3)sc2c1=O,19.8%

row,Structure (SMILES),activity change
1,CCCCn1nnnc1C(c1cc2ccccc2o1)N(C)Cc1ccc(Cl)c(Cl)c1 (centres undefined),1.13%
2,COCc1ccc(C(=O)NC2CC(C)(C)Cc3c2cnn3-c2ccc(C)cc2)o1 (centres undefined),-2.96%
3,Clc1cccc(-c2nc3nc4ccccc4nc3n2Cc2ccco2)c1,-17.2%
4,Cc1cccc(NC(=S)NCCN(C2CCCCC2)C2CCCC2)c1,-63.3% (active)
5,CN(C)CCNC(=O)c1cccc(-c2cnc3c(NC=O)cc(-c4cccc(C(F)(F)F)c4)cn23)c1,-107% (active)
6,COC(=O)CCCCCN1C(=O)NC(c2ccc(-c3ccccc3)cc2)C(C(=O)OCc2ccccc2)=C1C (centres undefined),-1.28%
7,C=CCn1c(CC(=O)Nc2cccc(OC)c2)nnc1SCC(=O)NC1CCCCC1,-18.6%
8,COc1ccc(C(=O)Nc2sc(C)c(C)c2CN2CCOCC2)cc1,14%
9,CC(CC(=O)C1C(C)C=CCC1(C)C)NNC(N)=O (centres undefined),2.93%
10,COc1cc2c(C(=O)N3CCN(C)CC3)c(CSc3ccccc3)n(C)c2cc1Br,-60.2% (active)
11,Cc1ccc(NC(=O)CCCNC(=O)c2ccc(Cl)cc2)cc1S(=O)(=O)N1CCCCC1,-6.38%
12,CCCCCCCCCCOC(=O)Cn1c(COc2cccc(OC)c2)[n+](C)c2ccccc21,-79.3% (active)
13,COc1ccc(Oc2c(Cl)cnn(-c3ccccc3)c2=O)cc1,-118% (active)
14,Cn1c2c(c(=O)n(C)c1=O)C(c1cccc(F)c1)C(C#N)=C(N)O2 (centres undefined),5.24%
15,Cc1cc(/C=C2/SC(=O)N(CC(=O)N3CCCC3)C2=O)ccc1N1CCOCC1,-23.5%
16,CC(=O)NN=C(C)c1ccc(NC(=O)C2CC2)cc1,-22.8%
17,CC(C)(C)OC(=O)CNC(=O)c1[nH]cnc1C(=O)N[C@@H](Cc1ccccc1)C(=O)OCc1ccccc1,52.8%
18,COc1ccc2c(c1)C(=O)CC(c1ccccc1)O2 (centres undefined),-12.1%
19,COc1cc2c(cc1OC)C(c1cccc([N+](=O)[O-])c1)=NCC2,-7.18%
20,CC(=O)Nc1cccc(OCC(=O)/C=C2\N(C)c3ccccc3C2(C)C)c1,-82% (active)
